# Bioassay records: PubChem BioAssay, National Center for Advancing Translational Sciences (NCATS)
# FBPA Giardia inh = Giardia lamblia aldolase inhibition. actives 0.71% (n = 290,000). A8B2U2. Potency, µM (doses to about 59.6 µM), hits mostly inhibitors. purified Giardia FBPA. AID 2451; note: nearly all actives have a fitted effect of over 55% in size
#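 Giardia FBPA (40 nM reagent) was preincubated 10 min at RT with compound (up to 57.5 uM final), then substrate plus GAPDH/TPI/NAD/arsenate coupling system with diaphorase/resazurin was added; resorufin fluorescence (525/598 nm) was read after 20 min.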
# Sm TGR block = blocks Schistosoma mansoni thioredoxin glutathione reductase; actives 3% (n = 360,000); purified TGR, DTNB reduction, TNB absorbance 405 nm; Potency, µM (highest dose often 114 µM), usual class: inhibitors; Q962Y6; note: nearly all actives have a fitted effect of over 60% in size
#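 TGR 20 nM + NADPH 100 uM (dispensed conc.), cpd preinc 15 min RT; start with NADPH (500 uM addition) then DTNB (15 mM addition). Kinetic TNB absorbance, 405 nm filter. Four-parameter Hill fit across titration.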
# Cycloheximide cs = counter-screen for Shiga toxin inhibitors: cycloheximide protein synthesis inhibition. cell reporter, cycloheximide protein synthesis inhibition counterscreen. max response, %. actives 12% (n = 300,000). AID 2314; in the data active = max response mostly above about 13%, no sharp cut-off; inactive = mostly below about 14%; note: read at 38.3 µM for the half of the compounds with a filed dose
# Shiga toxin inh = inhibitors of Shiga toxin in Vero cells. inhibition, % at 38.7 µM. actives 9.2% (n = 290,000). Vero cells, Shiga toxin protein synthesis inhibition reporter; in the data active = inhibition mostly above about 28%, no sharp cut-off; inactive = mostly below about 43%
# TbPYK inhibitor = blocks Trypanosoma brucei pyruvate kinase. Q57TT1. TbPYK enzyme, Kinase-Glo Plus ATP luminescence, 45 min. Potency, µM (series often up to 76.8 µM), most hits filed as inhibitors. actives 0.12% (n = 410,000). AID 624173; note: nearly all actives have a fitted effect of over 50% in size
#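 Activity of T. brucei pyruvate kinase was followed by Kinase-Glo Plus luminescence after the enzyme reacted 45 min at room temperature with 130 uM ADP (final) and substrate. Test compounds were added before ADP at multiple concentrations.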
# LmPK inhibitor = blocks Leishmania mexicana pyruvate kinase activity; AID 1721; Potency, µM (titrated, usually from 57.5 µM), most hits filed as inhibitors; purified LmPK, Kinase-Glo ATP luminescence, 1 h; Q27686; actives 0.37% (n = 290,000)
# Target sequence (Q27686 whole entry, looked up): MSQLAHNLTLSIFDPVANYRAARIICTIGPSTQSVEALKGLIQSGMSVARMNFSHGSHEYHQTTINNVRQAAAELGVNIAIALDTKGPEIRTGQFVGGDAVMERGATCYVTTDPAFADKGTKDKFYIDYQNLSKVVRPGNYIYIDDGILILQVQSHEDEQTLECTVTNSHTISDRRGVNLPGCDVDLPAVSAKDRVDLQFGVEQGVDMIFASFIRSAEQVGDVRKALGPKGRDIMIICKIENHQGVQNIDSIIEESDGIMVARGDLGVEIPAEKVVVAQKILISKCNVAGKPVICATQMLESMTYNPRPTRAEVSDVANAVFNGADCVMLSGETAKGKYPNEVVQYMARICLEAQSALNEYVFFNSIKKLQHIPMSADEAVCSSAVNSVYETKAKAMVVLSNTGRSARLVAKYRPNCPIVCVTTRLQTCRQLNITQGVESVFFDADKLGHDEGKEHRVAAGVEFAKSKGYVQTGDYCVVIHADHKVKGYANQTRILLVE
#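 0.1 nM LmPK, 0.5 mM PEP, 0.1 mM ADP; 50 mM imidazole pH 7.2, 7 mM MgCl2, 50 mM KCl; 1 h RT. Kinase-Glo luminescence readout, normalized to no-enzyme (full inhibition) and uninhibited wells.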
# Numbers stand for hits; - = inactive; ? = inconclusive; . = no result shown; [ ] = remark or other dose. The full list was thinned out, with hits kept by preference. Unless noted, calls come from the whole dose curve; as a rule, active = well fitted curve in the direction sought with a large enough effect; inconclusive = small, poorly fitted or top-dose-only effect, or another doubt; inactive = no such curve, though single readings can be large; an effect the other way counts as inactive or inconclusive.
SMILES,FBPA Giardia inh,Sm TGR block,Cycloheximide cs,Shiga toxin inh,TbPYK inhibitor,LmPK inhibitor
CCOC(=O)c1c(NC(=O)c2ccn(CC)n2)sc2c1CCC2,-,-,-,-,-,-
NC(=O)C1CCN(C(c2ccccc2Cl)c2nnnn2Cc2ccc3c(c2)OCO3)CC1 (configuration not stated),-,?,-,-,-,-
O=C(NCc1ccccc1)C1CCN(C(=O)c2cnn(-c3ccccc3)c2-n2cccc2)CC1,.,-,.,.,-,.
CSc1nsc(SCC(=O)Nc2ccc3c(c2)OCCO3)n1,-,-,41,-,-,-
Cc1ccc(Cn2c(SCC(=O)C(C)(C)C)nc3ccsc3c2=O)cc1,.,-,.,.,-,.
CCOC(=O)CNC(=O)CSc1nnc(-c2ccco2)n1Cc1ccco1,-,25µM,-,-,?,-
Cc1ccc(S(=O)(=O)N[C@@H](Cc2ccccc2)C(=O)CCl)cc1,-,11.2µM,-,-,-,-
Cc1ccc(S(=O)ONc2cccc(NOS(=O)c3ccc(C)cc3)c2)cc1 (configuration not stated),.,.,.,.,-,.
CC(C)(C)c1ccccc1NC(=O)CN1C(=O)NC(Cc2ccccc2)C1=O (configuration not stated),.,50µM,.,.,-,.
Cc1c(C(=O)Nc2cccc(F)c2)oc2c1-c1nn(Cc3c(F)cccc3Cl)cc1CC2,.,-,.,.,-,.
Cc1cccc(N2C(=O)CC(Sc3nc(C)cc(C)n3)C2=O)c1 (configuration not stated),-,-,-,-,-,-
Clc1ccc(-c2cc(-c3ccccc3)on2)cc1,.,-,.,.,-,.
N#C/C(=C\c1ccc(-c2ccc(C(=O)O)cc2)o1)c1nc2ccccc2[nH]1,-,-,-,-,-,-
Cc1ccc(CN=C2Nc3ccccc3CS2)cc1,-,-,34.5,82.2,-,?
CCCCCCCCCCC[N+](C)(C)CC/C=C1/c2ccccc2Sc2ccc(Cl)cc21,-,1.78µM,-,-,-,-
COc1ccc(/C=C2\SC(=S)N(CC(=O)Nc3nnc(C)s3)C2=O)cc1,-,-,-,-,-,-
CCC(Oc1ccccc1)C(=O)Nc1ncc([N+](=O)[O-])s1 (configuration not stated),-,-,-,-,-,-
COc1ccccc1/C=C/C(=O)NCCc1ccccn1,-,-,55,88,-,-
S=C(NCCc1cccc(Cl)c1)NC1CCCCC1,-,-,59,77,-,-
CCOC(=O)CNC(=O)c1cccs1,-,-,-,-,-,-
O=C(CSc1nnc(NC(=O)c2ccccc2Cl)s1)NC1CC1,-,-,39,61,-,-
Cc1ccc(CNC(=O)c2sc3nc(-c4ccccc4)cn3c2C)cc1,.,-,.,.,-,.
Cc1cc(C)n2cc(COc3ccc4ccccc4c3)nc2n1,-,-,53,66,-,-
CCN1CCN(c2nc(C)nc3c2sc(=S)n3C)CC1,17.7µM,-,-,-,?,-
Cc1cc(/C=N/NC(=O)c2ccncc2)c(C)n1-c1ccccc1,-,-,26,23,-,-
SMILES,FBPA Giardia inh,Sm TGR block,Cycloheximide cs,Shiga toxin inh,TbPYK inhibitor,LmPK inhibitor
Cc1ccnc(NCc2ccc(Br)cc2)c1,-,-,38.4,34.6,-,-
O=C1N(Cc2cccc(Cl)c2)C[C@@H]2C[C@@H](c3ccco3)N3CCC[C@@]123,-,39.8µM,-,-,-,-
Cc1ccc(NC(=O)COc2ccc(-n3cnnn3)cc2)cc1C,-,-,-,-,-,-
CC#CCN1c2ccccc2[C@]23C[C@@H](C(=O)OC)N(S(=O)(=O)c4ccc(OC)cc4)C2=NC(C(=O)OC)=C(C(=O)OC)[C@H]13,-[12.9 µM],.,.,.,.,-[11.5 µM]
Cc1ccccc1/C=N/N1CCN(c2ccccc2)CC1,-,-,50,103,-,-
Cc1nc2cnc(N(C)C)nc2n(CCc2ccccc2)c1=O,-,.,.,.,.,.
Nc1nc2cc(Cl)ccc2cc1C(=O)NCCCc1ccccc1,.,.,.,.,-,.
Nc1nc(NCCc2ccc(O)cc2)nc2nc(-c3ccco3)nn12,-,.,.,.,.,.
CC1(C)CSC(=NCc2ccccc2)N1,-,-,-,-,-,-
Cc1ccc(OCCCC(=O)NC2CCCCC2)cc1,-,39.8µM,-,-,-,-
CC1C(=O)NN=C1C(=O)N/N=C\C(Br)=C\c1ccccc1 (configuration not stated),-,-,17,53,-,-
COc1cccc(C(=O)Nc2nnc(-c3ccc(Cl)cc3)o2)c1,?,-,-,-,-,-
CCCCNC(=O)/C=C/c1cccs1,-,-,33,48,-,-
Cc1cc(C)c(C(=O)CSc2nnc(N)s2)cc1C,-,-,25.9,-,-,-
O=C(CSc1cnc2ccccc2n1)c1ccc(F)cc1,-,-,60,65,-,-
Cc1cccc(-n2c(C)nc3cc(C(=O)N4CCOCC4)ccc32)c1,-,-,13,-,-,-
Cc1ccc(C2=NN(C(=O)CSc3nc4ncc(Cl)cc4[nH]3)C(c3ccco3)C2)cc1 (configuration not stated),-,14.1µM,14.4,-,-,-
Clc1ccc(OCc2noc(-c3ccsc3)n2)c(Cl)c1,-,-,49.8,130.2,-,-
O=C(NCC1CCCO1)c1ccc(N2CCCCC2)c([N+](=O)[O-])c1 (configuration not stated),-,-,43.0,44.5,-,-
Cc1ccc2c(c1)[C@H]1[C@H](CO2)[C@H](c2ccccc2)[C@]2(C)C(=O)N(C)CC(=O)N12,.,.,.,.,-,.
c1ccc(NC2=Nc3ccccc3CS2)cc1,-,-,31,99,-,-
CCn1nccc1C(=O)Nc1ccc(Cl)cn1,-,-,59.9,70.2,-,28.2µM
CCOc1cc(CNc2ccc3[nH]c(=O)[nH]c3c2)ccc1OCC(=O)NC(C)(C)C,?,?,-,-,-,-
COc1ccccc1C(=O)Nc1cccc(-c2cn3ccsc3n2)c1,-,-,27.0,42.1,.,-
Cc1ccc2cccc(NC(=S)NC(=O)c3ccn(C)n3)c2n1,?,-,-,-,-,-
CCOC(=O)c1cccc(Nc2ccc3cc(S(=O)(=O)N4CCCCC4)ccc3n2)c1,.,-,.,.,-,.
Fc1cccc(-c2csc(-c3ccno3)n2)c1,-,-,25.2,38.1,-,-
OC(c1nc2ccccc2[nH]1)C(O)c1nc2ccccc2[nH]1 (configuration not stated),-,-,21,.,-,-
